Bioassay records deposited in PubChem by National Center for Advancing Translational Sciences (NCATS).
HCV inhibitor: HCV inhibition. Potency, µM (highest dose often 41.8 µM), inactives show at the top dose activity change, negative = inhibition, usual class: inhibitors. 340,000 compounds, 3.4% hits. Huh7.5.1 HCVcc-Cre infection, luciferase reporter, 44 h; active = well fitted inhibition curve with a large enough effect; inconclusive = small, poorly fitted or top-dose-only effect, or another doubt; inactive = no such curve, though single readings can be large or run the other way; also: potency is read from the fitted curve at half-maximal effect; % is scaled to controls: 0 for no effect and ±100 for the full control effect
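1,000 cells/well; 4 h culture; + compound; + HCVcc-Cre (~0.5 moi); 44 h; luciferase substrate, RT 15 min; read 15 sec.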
Lassa entry inh: Lassa virus entry inhibition; Lassa virus pseudotype entry inhibition, cell reporter; Potency, µM (titrated, usually from 37.9 µM), for the others: at the highest dose activity change, negative = inhibition, most hits filed as inhibitors; 300,000 compounds, 1.2% hits; calls by dose curve; tested in HEK293 cells; also: potency is read from the fitted curve at half-maximal effect; % is scaled to controls: 0 for no effect and ±100 for the full control effect; nearly all actives have a fitted effect of over 50% in size
MARV entry inh: Marburg virus entry inhibition. Potency, µM (highest dose often 37.8 µM), inactives show at the highest dose activity change, negative = inhibition, most hits filed as inhibitors. 300,000 compounds, 1.8% hits. AID 540276. Marburg virus pseudotyped entry inhibition, cell reporter; calls by dose curve; tested in HEK293 cells; also: potency is read from the fitted curve at half-maximal effect; % is scaled to controls: 0 for no effect and ±100 for the full control effect
Shiga toxin inh: inhibitors of Shiga toxin in Vero cells. AID 2315. Vero cells, Shiga toxin protein synthesis inhibition reporter. 290,000 compounds, 9.2% hits. inhibition, % at 38.7 µM; in the data active = inhibition mostly above about 28%, no sharp cut-off; inactive = mostly below about 43%; also: 0% is about no effect
CHX counter: affects cycloheximide protein synthesis inhibition readout, counter-screen | cell reporter, cycloheximide protein synthesis inhibition counterscreen | max response, % | 300,000 compounds, 12% hits; in the data active = max response mostly above about 13%, no sharp cut-off; inactive = mostly below about 14%; also: read at 38.3 µM for the half of the compounds with a filed dose; 0% is about no effect
FMDV inh: antivirals against foot and mouth disease virus; FMDV antiviral cell-based qHTS; Potency, µM (doses to about 57.9 µM), for inactives: at the top dose activity change, negative = inhibition, actives largely listed as inhibitors; 410,000 compounds, 1.2% hits; calls by dose curve; tested in HEK293T cells; also: read-out not given here; potency is read from the fitted curve at half-maximal effect; % is scaled to controls: 0 for no effect and ±100 for the full control effect; nearly all actives have a fitted effect of over 45% in size
An asterisk follows results filed as active; ? = inconclusive; . = no result shown; + = active, no number; [ ] = remark or other dose. The list is not random: actives were taken first. Their share in the collection is about 13%.

SMILES	HCV inhibitor	Lassa entry inh	MARV entry inh	Shiga toxin inh	CHX counter	FMDV inh
CCN1CCN(Cc2ccc(OCc3ccccc3)cc2)CC1	?	?	?	+	50*	13%
COc1ccc(-c2cn(-c3cccc(C)c3)c(=O)[nH]2)cc1OC	-10%	.	.	28	15	-22%
Cc1ccccc1OCCCCCCN1CCNCC1	?	-7%	?	.	.	13%
COc1cc(CN2CC(=O)N(c3ccccc3Cl)C2=S)cc(OC)c1OC	?	?	?	-6	1	32µM*
COc1ccc(CNC(=O)C/C(C)=N/NC(=O)c2cnccn2)cc1	-7%	?	5%[46.1 µM]	71*	45*	15%
COC(=O)NNC(=O)/C=C/c1ccccc1	8%	3%	?	-7	-4	26%
CCN(CC)c1ccc(/C=C(/C#N)c2nc3ccc(C)cc3[nH]2)c(OC(C)C)c1	2.8µM*	?	?	22	15*	7%
COc1cccc(C(=O)CC(=O)C(=O)Nc2cccc([N+](=O)[O-])c2C)c1	4%	-12%[46.1 µM]	?	11	9	-27%
O=C(Cc1cccc2ccccc12)N/N=C/c1ccc(Sc2nc3ccccc3s2)o1	10µM*	-24%	?	5	5	-19%
COc1cc(C2=N/C(=C\c3ccccc3)C(=O)O2)cc(OC)c1OC	.	.	.	.	.	-12%
CC(C)(C)c1csc(NC(=O)C2=COCCO2)n1	-10%	-26%	27%[46.1 µM]	.	.	18%
COc1ccc(C(=O)O/N=C2\CCCc3nonc32)cc1	6%	12%	7%	-3	-1	-7%
CCC(=O)Nc1ccc(-c2ccc(N3CCN(C)CC3)nn2)cc1	4%	.	.	35*	26*	32%
Fc1ccc(/C=C\c2nccc3c2[nH]c2ccccc23)cc1	?	-28%[46.1 µM]	?	45	13	6%
Cc1occc1C(=O)Nc1cccc(Cl)c1Cl	0%	.	.	48	24*	0%
Cc1cc(NS(C)(=O)=O)c(=O)n(Cc2c(F)cccc2Cl)c1	-5%	.	.	.	-3	4%
COc1ccc(C2CC(=O)OC3=C2C(=O)CC(C)(C)C3)c(OC)c1 (centres undefined)	2%	9%[46.1 µM]	?	-9	-4	-13%
O=C(Cn1cc(C(F)(F)F)cc(Cl)c1=O)NCc1ccccc1	15%	?	?	73*	44*	60%
Cc1cccc(NC(=O)CSCC(=O)N(C)CC(=O)Nc2cccc(F)c2)c1	4%	-16%	28%	.	.	-10%
O=C(Nc1ccc(Cl)cc1)N(Cc1cccs1)Cc1cccs1	?	3%	?	45*	14*	-17%
Cc1nc(NCCOc2ccccc2)sc1C(=O)Nc1ccccc1	-29%	.	.	92*	59*	0%
CCOC(=O)CC1c2ccccc2-n2nncc2CN1CC1CCCCC1 (centres undefined)	.	.	.	.	.	0%
CCN(CC)c1ccc(/C=N/Nc2nc(C)cc(C)n2)cc1	?	?	10µM*	35	20	9%
CC(C(=O)Nc1ccc(OCc2ccccc2)cc1)N1CCCC1 (centres undefined)	?	24%[46.1 µM]	?	33*	28*	15%
COc1ccc(C(=O)N/N=C/c2ccccn2)cc1	.	.	.	.	.	19%
SMILES	HCV inhibitor	Lassa entry inh	MARV entry inh	Shiga toxin inh	CHX counter	FMDV inh
Cc1nc(N2CCCC2)c2ccsc2n1	14µM*	4%	17%	-13	-3	-18%
COC(=O)c1ccccc1NC(=O)c1cc2ccccc2o1	?	-1%[46.1 µM]	-11%[46.1 µM]	40	17	1%
NC(=O)c1ccccc1NC(=O)CN1CCCCCC1	11%	?	0%[46.1 µM]	19	11	7%
O=C(Nc1nc(-c2ccccn2)cs1)c1ccccc1-n1cnnn1	?	.	.	6	10*	-9%
O=C(Nc1ccc(Oc2cccc(C(F)(F)F)c2)nc1)c1ccco1	10µM*	-20%	?	16	-1	?
O=C(O)CCCCCCNC(=O)c1cncc(O)c1	3%	18%	-8%[46.1 µM]	-10	-1	-1%
O=c1sc(/C=N/Nc2ccccc2)c(Cl)n1Cc1ccccc1	0%	-5%	?	+	33*	62%
CN(C)/C=C/C(=O)c1ccc(OCCN(C)c2ccccn2)cc1	-29%	.	.	-3	-3	-5%
CCOc1ccc(NC(=O)c2cc(Cl)nc3ccccc23)cc1	?	?	?	19	-1	-6%
COc1ccc(/C=N/NC(=O)c2ccccc2O)cc1COc1ccccn1	10%	.	.	41*	23*	-3%
Cc1cc(C)c(OCC(=O)Nc2ccc3c(c2)OCO3)cc1C	?	?	7%	16	21*	48%
CC(C)C(=O)N1CCN(c2ccc(NC(=O)COc3ccccc3[N+](=O)[O-])cc2)CC1	?	?	?	25	1	16µM*
COc1cccc(CC2(CO)CCCN(Cc3cn[nH]c3-c3ccccc3)C2)c1 (centres undefined)	-2%	-35%[46.1 µM]	?	-6	-2	1%
O=C(CCS(=O)(=O)c1ccccc1)N(CCCN1CCOCC1)c1nc2c(F)cccc2s1	?	?	?	.	.	40µM*
Fc1ccc(Nc2nc(N/N=C/c3ccco3)nc(N3CCCCC3)n2)cc1	11µM*	.	.	20	2	16%
COc1cccc(NC(=O)CCc2nc(-c3cccs3)no2)c1	7%	-3%[46.1 µM]	-26%[46.1 µM]	4	6	15%
Cc1ccccc1OCc1nc2ccccc2c(=O)n1/N=C/c1ccco1	?	-9%	5%	64*	33*	-12%
COc1ccc(NC(=O)COC(=O)C2CC3C=CC2C3)cc1 (centres undefined)	15%	-14%	25%	42*	20*	36%
NC(=O)[C@@H]1CCCN1Cc1nc(-c2ccc(C(F)(F)F)cc2)no1	-11%	.	.	12	16*	-11%
Cc1ccc(S(=O)(=O)N(C)c2ccc(OC(C)C(=O)N(C)c3ccccc3)cc2)cc1 (centres undefined)	11µM*	?	-29%	.	.	-23%
COc1cccc(NC(=O)COc2cc(O)c3c(c2)OC(C)(C)CC3=O)c1	-94%	.	.	25	24*	-1%
COc1ccc(CCNC(=O)COc2cc(O)c3c(c2)OC(C)(C)CC3=O)cc1OC	3.2µM*	.	.	-5	-2	-27%
